According to PubChem BioAssay AID624330 (Southern Research Specialized Biocontainment Screening …, 2012):
The campaign covered roughly 340,000 compounds. About 2,100 (0.62%) were called active.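 Rule for the calls: active = first-screen hits whose inhibition reached a set limit at any dose in the follow-up dose series; inconclusive = inhibition above the set first-screen limit but never retested; inactive = the rest.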 The list is a sample of the results. Potency and affinity values are given separately.

Each compound was assayed against Rac GTPase-activating protein 1 (Homo sapiens) (UniProt Q9H0H5) (assay: MgcRacGAP GTPase-activating activity inhibitors, confirmation, biochemical, ADP Hunter fluorescence, primary and confirmatory (AID 624330;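 note: fluorescence reports GDP produced by GAP-driven GTP hydrolysis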)). Details: MgcRacGAP-stimulated Rac1 GTP hydrolysis, at 30 µM, hits give high values, GST-tagged Rac1 F28L mutant substrate.
Sequence of Rac GTPase-activating protein 1 (Homo sapiens) (Q9H0H5 whole entry, looked up): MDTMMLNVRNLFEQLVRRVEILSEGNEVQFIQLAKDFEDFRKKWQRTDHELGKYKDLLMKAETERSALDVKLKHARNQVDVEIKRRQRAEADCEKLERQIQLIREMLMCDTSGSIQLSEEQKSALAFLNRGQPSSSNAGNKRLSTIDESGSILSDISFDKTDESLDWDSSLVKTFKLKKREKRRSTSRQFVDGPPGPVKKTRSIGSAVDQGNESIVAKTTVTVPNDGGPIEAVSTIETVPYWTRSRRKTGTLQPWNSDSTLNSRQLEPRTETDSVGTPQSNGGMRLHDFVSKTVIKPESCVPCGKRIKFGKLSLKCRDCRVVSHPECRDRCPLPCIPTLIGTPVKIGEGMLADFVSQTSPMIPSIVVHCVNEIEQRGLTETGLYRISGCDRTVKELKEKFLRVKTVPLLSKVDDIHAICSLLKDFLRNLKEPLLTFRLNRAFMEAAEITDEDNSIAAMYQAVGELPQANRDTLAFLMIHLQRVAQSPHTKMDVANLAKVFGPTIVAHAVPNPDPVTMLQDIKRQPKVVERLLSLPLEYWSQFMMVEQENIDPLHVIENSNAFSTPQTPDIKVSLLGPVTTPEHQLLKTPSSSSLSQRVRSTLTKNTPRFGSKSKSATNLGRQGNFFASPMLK

inhibition, inactive:
CCN1CCN(C(=O)c2ccccc2Nc2ccc(SC(F)F)cc2)CC1 9.86%
CCCCCC(=O)Nc1cccc(S(=O)(=O)NC2=NCCC2)c1 6%
O=C(NCc1ccccn1)c1ccc(NS(=O)(=O)c2cccc(Cl)c2)cc1 2.91%
CC1CN(Cc2nc3c(c(=O)n(C)c(=O)n3C)n2CC(O)CO)CC(C)O1 (stereo unspecified) 1.13%
CC(NC(=O)C(C)N1CCN(Cc2ccccc2)CC1)c1ccc(F)cc1 (stereo unspecified) 4.63%
CC(NC(=O)C(C)N1CCN(Cc2ccccc2)CC1)c1ccccc1 (stereo unspecified) 4.7%
CCn1c(SCC(=O)Nc2cccc(F)c2)nc2c(c1=O)SC(C)C2 (stereo unspecified) 3.97%
Cc1ccc(-n2ccnc(SCC(=O)NC3CCCCC3)c2=O)cc1F 7.99%
Cc1ccc(O)c(NC(=O)c2cc(-c3cccs3)on2)c1 5.43%
O=C(Nc1cccc(Cl)c1)c1nc[nH]c1C(=O)NCCN(CCNC(=O)c1[nH]cnc1C(=O)Nc1cccc(Cl)c1)CCNC(=O)c1[nH]cnc1C(=O)Nc1cccc(Cl)c1 10.4%
O=C(c1cc(C2CC2)nn1-c1ccccc1)N1CCN(S(=O)(=O)c2ccc(F)cc2)CC1 4.93%
COc1cc2c(CCNC(C)=O)c[nH]c2cc1Cl 7.18%
COc1ccc2[nH]cc(CCNC(C)=O)c2c1 -0.52%
O=C(C1CCN(C2CCN(Cc3ccc4c(c3)CCO4)CC2)CC1)N1CCOCC1 3.51%
COc1ccc(CCNC(=O)C2CCN(S(=O)(=O)c3ccc(C)cc3)CC2)cc1OC -4.11%
COc1cccc(N(CC(=O)NC2CCCCC2)C(=O)Cn2nnc(-c3ccc(C)o3)n2)c1 -3.15%
Cc1ccsc1/C=N/NC(=O)c1cccc(S(=O)(=O)Nc2ccccc2Cl)c1 13.6%
CC(Cn1cncn1)C(=O)N1CCN(S(=O)(=O)c2ccccc2)CC1 (stereo unspecified) 5.09%
Cc1csc(=O)n1CC(=O)OC(C)C(=O)Nc1cccc(Cl)c1 (stereo unspecified) 5.89%
Cc1csc(=O)n1CC(=O)OC(C)C(=O)Nc1ccc(F)c(F)c1F (stereo unspecified) 7.87%
CC(=O)Nc1ccc(NC(=O)C(C)OC(=O)CCN=C2NS(=O)(=O)c3ccccc32)cc1 (stereo unspecified) 7.31%
CC(OC(=O)c1cccc(N2C(=O)c3ccccc3C2=O)c1)C(=O)Nc1ccc(N(C)C)cc1 (stereo unspecified) 5.16%
Cc1ccc(-n2c(Cc3cccn3C)nnc2SCC(=O)N2CCc3ccccc32)cc1 19%
COc1cc(OC)c(OC)cc1CN1CCN(c2ccc(F)cc2)CC1 10.3%
CCN(Cc1ccccc1)C1CCN(Cc2ccccc2)CC1 -17.1%
COc1cc(OC)c(OC)cc1CN1CCN(c2ccccc2OC)CC1 19.5%
CSc1ccc(CN2CCCCCC2)cc1 18.5%
COc1cc(OC)c(OC)cc1CN1CCN(Cc2cccn2C)CC1 31.5%
CSc1ccc(/C=N/N2CCN(Cc3ccccc3Cl)CC2)cc1 0.33%
COc1ccccc1CN1CCCCCC1 24.6%
CCN(Cc1ccccc1)C(=O)C1CCN(Cc2ccc(SC)cc2)CC1 23.2%
Cc1noc(C)c1COC(=O)c1ccccc1Sc1ccccc1C#N 3.85%
CCOc1ccc(CCN2C(=S)N([C@@H](CC(C)C)CN3CCCC3CN3C(=S)NC[C@@H]3Cc3ccc(O)cc3)C[C@@H]2Cc2ccc(O)cc2)cc1 (stereo partly specified) 10.2%
O=C(OC(C(=O)NCc1ccccc1)c1ccccc1)c1ccco1 (stereo unspecified) 5.58%
Cc1cccn2cc(CNS(=O)(=O)c3cccc(F)c3)nc12 7.85%
O=C(CCc1nc2ccccc2[nH]1)N1CCN(C(=O)c2ccco2)CC1 -2.14%
CCC(C)[C@H](NC(=O)NCc1ccc(OC)c(OC)c1)C(=O)O (stereo partly specified) 11.4%
Cc1ccc2nc(SCc3nnc(-c4ccccc4)o3)[nH]c2c1 12.2%
CCOC(=O)C1(Cc2ccccc2C)CCCN(C(=O)c2ccc3nccnc3c2)C1 (stereo unspecified) 7.5%
CCN(c1ccccc1)S(=O)(=O)c1ccc(C(=O)NCCCN2CCOCC2)cc1 8.29%
O=C(NNC(=O)c1ccccc1[N+](=O)[O-])c1ccc(NC(=O)c2ccccc2)cc1 12.4%
O=C(N/C=C\n1cnc2cc(C(F)(F)F)ccc21)c1ccc([N+](=O)[O-])cc1 6.01%
CS(=O)(=O)c1ccc(Cl)c(NC(=O)CN2CCN(C(=O)c3cccs3)CC2)c1 3.52%
c1ccc(N2CCN(c3nc4ccccc4n4nnnc34)CC2)cc1 2.04%
O=C(NCc1cccc(F)c1)C1CCC(=O)N(CCc2cccc(F)c2)C1 (stereo unspecified) 0.03%
COc1cccc(C(CC(=O)NCc2ccco2)NS(=O)(=O)c2ccc(C)cc2)c1OC (stereo unspecified) 2.02%
O=C(COC(=O)c1ccccc1C(=O)c1ccc(Cl)cc1)NCC1CCCO1 (stereo unspecified) 3.71%
COc1ccc(S(=O)(=O)N2CCN(Cc3ccccc3OC)CC2)cc1 11.4%
COc1ccccc1CN1CCSCC1 23.4%
O=C(Nc1ccccc1)Nc1nncs1 9.87%
O=c1[nH]n(-c2ccc(Cl)cc2)c2ncccc12 31.6%
O=c1[nH]n(-c2ccc(F)cc2)c2ncccc12 15.2%
CC(C)=N/N=c1\scc(C)n1Cc1ccco1 6.39%
Cc1cs/c(=N\N=C\c2ccccc2)n1Cc1ccco1 7.87%
C[C@H](CO)N1C[C@H](C)[C@@H](CN(C)C(=O)Nc2ccc(C(F)(F)F)cc2)Oc2c(NC(=O)CCC(F)(F)F)cccc2C1=O 3.3%
Cc1cccc(C(=O)c2cn[nH]c2-c2ccc(C)cc2O)c1 4.53%
Cc1ccc(CNC(=O)C(=O)NCCC2CCCCN2S(=O)(=O)c2ccccc2)cc1 (stereo unspecified) 9.49%
Cc1ccccc1CNC(=O)CCn1nc(C)c2c(C)n(-c3ccccc3)nc2c1=O 13.3%
O=C(NC(=S)Nc1cccc2cc(O)ccc12)c1ccco1 23.9%
O=C(NC(=S)Nc1cccc2ncccc12)c1ccco1 -0.13%
O=C(COc1ccccc1)NC(=S)Nc1cccc2c(O)cccc12 17.9%
CCCC(=O)NC(=S)Nc1ccccc1F 5.15%
CCc1noc(C)c1C(=O)Nc1cccc2ncccc12 3.52%
O=C(COC(=O)Cc1ccc(Cl)cc1)NCc1cccs1 6.22%
COC(=O)c1ccccc1COn1c(=O)c(C)[n+]([O-])c2ccccc21 6.87%
CSc1nc(C)c2c(n1)N(c1ccc(F)cc1)CC2 11.7%
COc1ccc(N2CCc3c(C)nc(SC)nc32)cc1 2.67%
Cc1ccc(Cl)cc1N1CCN(S(=O)(=O)N2CCCCC2)CC1 8.42%
CN(C)S(=O)(=O)c1cccc(C(=O)NCCc2ccccc2)c1 10.5%
CN(c1ccccc1)S(=O)(=O)c1cccc(C(=O)NCc2ccccc2)c1 5.13%
CC(C)(C)NC(=O)C(c1ccccn1)N(C(=O)c1csnn1)C1CCCCC1 (stereo unspecified) 2.75%
CCOC(=O)C1(Cc2ccccc2)CCN(Cc2csc(C(C)=O)c2)CC1 3.47%
O=C(CCCC(=O)c1ccccc1)Nc1ccc(F)cc1 4.81%
CC(=O)Nc1ccc(NC(=O)CC(c2ccccc2)c2ccccc2)cc1 11.3%
CC(=O)c1ccc(NC(=O)CCCC(=O)c2ccccc2)cc1 8.95%
O=C(CC(c1ccccc1)c1ccccc1)Nc1ccc(C(=O)O)cc1 13.2%
Cc1c(OCC(=O)N[C@@H](CSCc2ccccc2)C(=O)O)ccc2c3c(c(=O)oc12)CCC3 4.52%
CC(=O)c1cccc(-c2ccc3c(=O)[nH]c(Nc4ccccc4)cc3c2)c1 0.61%
COc1cc(-c2cc(-c3ccccc3)nc(SCC(=O)Nc3nccs3)c2C#N)cc(OC)c1OC -0.01%
CCS(=O)(=O)Nc1cccc(C2=NN(S(=O)(=O)c3ccc(C)cc3)C(c3cccs3)C2)c1 (stereo unspecified) -1.77%
CN1OC[C@@H]2CN(C(=O)CCc3ccccc3)[C@H](c3cccc(-c4ccc(C#N)cc4)c3)C[C@@H]21 4.81%
O=C(N1CCOCC1)N1CCN(C(c2ccccc2)c2ccccc2)CC1 5.11%
CC(C)Cc1nc(SCC(=O)NCC2CCCO2)c2c(=O)n(C)c(=O)n(C)c2n1 (stereo unspecified) 5.52%
Cc1ccc(S(=O)(=O)N2CCN(CC(=O)N3CCOCC3)CC2)cc1 6.79%
Cc1ccc(N2CCN(S(=O)(=O)c3ccc(C)cc3)CC2)cc1 8.85%
Cc1cc(C)c(C)c(S(=O)(=O)N2CCN(c3ccccn3)CC2)c1C 6.39%
CC(=O)c1ccc(N2CCN(S(=O)(=O)c3ccc4ccccc4c3)CC2)cc1 1.69%
Cc1cc(C)c(C)c(S(=O)(=O)N2CCC(C(=O)N3CCN(c4ccc(F)cc4)CC3)CC2)c1C 3.44%
Cc1cc(C)c(C)c(S(=O)(=O)N2CCN(C)CC2)c1C 9.5%
Cc1ccc(C(=O)O)cc1S(=O)(=O)N1CCC(C(=O)O)CC1 3.35%
COc1cccc(N2CCN(S(=O)(=O)c3ccc4ccccc4c3)CC2)c1 -3.05%
